Assay results: the supplement of paper PMC10849652
About 8,800 targets were measured; listed, in parts, are those with a hit and a random draw of the rest. About 0.5% of all pairs of compound and target were hits.

What follows are targets tested with CCCS(=O)(=O)Nc1ccc(F)c(C(=O)c2c[nH]c3ncc(-c4ccc(Cl)cc4)cc23)c1F [vemurafenib] (assay: log2 fold change, soluble protein after heating vs DMSO (PISA); higher = thermal stabilisation; K562 lysate, 10 uM; active = over 0.2 and 3.5 SD of the protein, either way, in both replicates (recomputed)).
Summary of the method: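 Quantification was by TMTpro 16plex LC-MS/MS with equalised channel sums, applied to the supernatant after 21,000xg for 90 min. Samples were crude K562 extract at 1 mg/mL protein in PBS pH 7.4 with 1 mM MgCl2, treated with 10 μM compound for 30 min, heated for 3 min across 48°C-58°C, pooled and brought to 0.5% NP-40 at 4°C. Values are log-two fold changes in thermal stability relative to solvent controls, from duplicates.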

Chain of UniProt Q15269 (Q15269 whole entry, looked up): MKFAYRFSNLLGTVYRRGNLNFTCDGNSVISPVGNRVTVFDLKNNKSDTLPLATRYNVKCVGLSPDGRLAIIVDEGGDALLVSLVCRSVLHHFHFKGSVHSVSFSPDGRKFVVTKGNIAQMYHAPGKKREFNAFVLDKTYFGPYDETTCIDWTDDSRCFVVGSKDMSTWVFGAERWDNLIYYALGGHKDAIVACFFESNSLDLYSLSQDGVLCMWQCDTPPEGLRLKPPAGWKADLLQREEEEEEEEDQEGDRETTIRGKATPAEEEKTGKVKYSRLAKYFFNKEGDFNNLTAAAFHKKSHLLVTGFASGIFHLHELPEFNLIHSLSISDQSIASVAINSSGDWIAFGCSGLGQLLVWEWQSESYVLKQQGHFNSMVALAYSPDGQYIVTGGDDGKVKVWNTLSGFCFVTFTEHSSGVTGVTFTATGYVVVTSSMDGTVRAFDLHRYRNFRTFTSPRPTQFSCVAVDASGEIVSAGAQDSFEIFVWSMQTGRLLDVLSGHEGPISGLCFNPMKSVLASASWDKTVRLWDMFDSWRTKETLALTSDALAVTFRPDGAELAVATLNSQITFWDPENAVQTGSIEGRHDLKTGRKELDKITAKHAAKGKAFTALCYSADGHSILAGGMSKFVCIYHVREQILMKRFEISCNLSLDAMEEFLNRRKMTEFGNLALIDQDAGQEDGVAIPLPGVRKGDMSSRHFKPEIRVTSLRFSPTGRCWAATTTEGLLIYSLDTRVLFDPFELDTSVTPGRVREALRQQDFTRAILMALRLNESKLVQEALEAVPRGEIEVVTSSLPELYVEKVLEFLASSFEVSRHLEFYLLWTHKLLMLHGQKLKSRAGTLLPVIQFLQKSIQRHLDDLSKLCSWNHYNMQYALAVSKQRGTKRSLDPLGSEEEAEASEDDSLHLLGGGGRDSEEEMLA
Chain of UniProt P46020 (P46020 whole entry, looked up): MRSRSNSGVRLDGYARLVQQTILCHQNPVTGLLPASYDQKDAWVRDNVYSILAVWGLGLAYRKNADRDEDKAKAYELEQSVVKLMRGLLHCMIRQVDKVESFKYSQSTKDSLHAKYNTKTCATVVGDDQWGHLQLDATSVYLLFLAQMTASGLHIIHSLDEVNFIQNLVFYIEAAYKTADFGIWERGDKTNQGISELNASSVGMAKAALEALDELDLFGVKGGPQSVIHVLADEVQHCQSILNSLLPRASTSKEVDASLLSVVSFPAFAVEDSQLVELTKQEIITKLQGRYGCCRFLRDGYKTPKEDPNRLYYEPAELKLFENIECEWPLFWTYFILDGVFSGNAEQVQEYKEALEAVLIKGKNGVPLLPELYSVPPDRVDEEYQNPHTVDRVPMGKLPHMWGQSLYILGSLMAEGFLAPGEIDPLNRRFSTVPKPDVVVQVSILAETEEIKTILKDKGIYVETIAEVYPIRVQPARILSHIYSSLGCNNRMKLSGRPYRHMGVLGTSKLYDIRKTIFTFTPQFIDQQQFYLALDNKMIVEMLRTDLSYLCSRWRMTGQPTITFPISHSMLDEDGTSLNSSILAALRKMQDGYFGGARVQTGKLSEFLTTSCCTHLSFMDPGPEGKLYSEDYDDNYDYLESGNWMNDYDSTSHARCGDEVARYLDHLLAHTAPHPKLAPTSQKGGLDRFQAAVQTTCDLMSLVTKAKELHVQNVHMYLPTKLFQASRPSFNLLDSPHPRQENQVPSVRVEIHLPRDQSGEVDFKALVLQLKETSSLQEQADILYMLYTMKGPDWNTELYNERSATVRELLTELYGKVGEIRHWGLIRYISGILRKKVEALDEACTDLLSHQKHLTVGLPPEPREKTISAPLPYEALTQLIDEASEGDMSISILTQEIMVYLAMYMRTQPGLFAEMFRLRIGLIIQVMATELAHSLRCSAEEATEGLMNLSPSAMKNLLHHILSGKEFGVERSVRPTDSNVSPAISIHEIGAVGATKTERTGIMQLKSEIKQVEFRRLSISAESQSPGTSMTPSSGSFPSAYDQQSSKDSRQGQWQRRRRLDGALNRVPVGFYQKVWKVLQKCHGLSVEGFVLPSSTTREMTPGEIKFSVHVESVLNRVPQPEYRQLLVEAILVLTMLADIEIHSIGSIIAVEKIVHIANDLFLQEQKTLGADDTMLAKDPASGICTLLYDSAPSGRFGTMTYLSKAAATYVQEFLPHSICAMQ
Chain of UniProt O00541 (O00541 whole entry, looked up): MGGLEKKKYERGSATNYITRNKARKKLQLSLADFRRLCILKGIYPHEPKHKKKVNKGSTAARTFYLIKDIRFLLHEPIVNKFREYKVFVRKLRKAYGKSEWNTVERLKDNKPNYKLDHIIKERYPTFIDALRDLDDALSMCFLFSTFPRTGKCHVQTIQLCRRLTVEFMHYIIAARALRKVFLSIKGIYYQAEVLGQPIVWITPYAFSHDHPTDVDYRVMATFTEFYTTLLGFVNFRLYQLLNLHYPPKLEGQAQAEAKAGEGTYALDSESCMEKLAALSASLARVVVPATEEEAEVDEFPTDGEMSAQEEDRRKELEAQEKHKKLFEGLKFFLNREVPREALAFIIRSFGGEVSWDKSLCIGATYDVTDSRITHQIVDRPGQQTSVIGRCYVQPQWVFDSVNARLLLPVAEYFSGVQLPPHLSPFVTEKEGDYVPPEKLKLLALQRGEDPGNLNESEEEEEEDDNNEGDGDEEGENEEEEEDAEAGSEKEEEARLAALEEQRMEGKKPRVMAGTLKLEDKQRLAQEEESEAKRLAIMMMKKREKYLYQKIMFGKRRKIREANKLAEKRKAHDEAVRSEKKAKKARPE
Chain of UniProt Q9Y606 (Q9Y606 whole entry, looked up): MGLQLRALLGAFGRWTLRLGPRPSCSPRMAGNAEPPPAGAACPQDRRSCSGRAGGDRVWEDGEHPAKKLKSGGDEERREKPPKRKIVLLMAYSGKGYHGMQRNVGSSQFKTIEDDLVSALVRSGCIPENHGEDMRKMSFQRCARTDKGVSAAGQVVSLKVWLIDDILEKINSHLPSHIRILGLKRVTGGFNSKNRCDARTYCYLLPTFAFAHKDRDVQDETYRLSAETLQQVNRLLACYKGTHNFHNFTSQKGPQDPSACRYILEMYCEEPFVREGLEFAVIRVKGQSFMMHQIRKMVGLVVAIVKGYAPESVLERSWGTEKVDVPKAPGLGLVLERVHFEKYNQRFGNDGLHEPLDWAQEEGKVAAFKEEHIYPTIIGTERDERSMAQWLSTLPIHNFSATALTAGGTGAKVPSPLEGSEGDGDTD
Chain of UniProt O43175 (O43175 whole entry, looked up): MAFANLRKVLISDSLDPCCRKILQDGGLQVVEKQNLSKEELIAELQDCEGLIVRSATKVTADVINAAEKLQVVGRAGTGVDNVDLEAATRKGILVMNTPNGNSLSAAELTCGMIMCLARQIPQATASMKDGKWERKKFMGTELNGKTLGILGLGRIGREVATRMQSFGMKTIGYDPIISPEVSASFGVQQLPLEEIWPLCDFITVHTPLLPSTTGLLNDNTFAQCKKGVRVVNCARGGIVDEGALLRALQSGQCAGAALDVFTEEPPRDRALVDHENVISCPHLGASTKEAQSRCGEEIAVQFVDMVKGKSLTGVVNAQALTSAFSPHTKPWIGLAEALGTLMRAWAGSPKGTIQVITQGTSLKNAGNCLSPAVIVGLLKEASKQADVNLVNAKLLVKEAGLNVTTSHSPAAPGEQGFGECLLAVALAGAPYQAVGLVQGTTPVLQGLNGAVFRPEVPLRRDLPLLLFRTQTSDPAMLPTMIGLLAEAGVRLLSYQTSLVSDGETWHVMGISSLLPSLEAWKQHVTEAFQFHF
Chain of UniProt Q8N4L2 (Q8N4L2 whole entry, looked up): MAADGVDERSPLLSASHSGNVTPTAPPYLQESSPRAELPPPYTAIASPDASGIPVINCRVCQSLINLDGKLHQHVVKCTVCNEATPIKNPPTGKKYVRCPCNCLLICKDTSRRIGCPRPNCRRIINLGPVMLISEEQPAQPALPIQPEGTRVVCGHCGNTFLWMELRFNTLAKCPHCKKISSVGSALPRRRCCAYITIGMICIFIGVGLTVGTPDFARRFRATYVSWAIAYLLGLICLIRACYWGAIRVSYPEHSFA
Chain of UniProt Q05655 (Q05655 whole entry, looked up): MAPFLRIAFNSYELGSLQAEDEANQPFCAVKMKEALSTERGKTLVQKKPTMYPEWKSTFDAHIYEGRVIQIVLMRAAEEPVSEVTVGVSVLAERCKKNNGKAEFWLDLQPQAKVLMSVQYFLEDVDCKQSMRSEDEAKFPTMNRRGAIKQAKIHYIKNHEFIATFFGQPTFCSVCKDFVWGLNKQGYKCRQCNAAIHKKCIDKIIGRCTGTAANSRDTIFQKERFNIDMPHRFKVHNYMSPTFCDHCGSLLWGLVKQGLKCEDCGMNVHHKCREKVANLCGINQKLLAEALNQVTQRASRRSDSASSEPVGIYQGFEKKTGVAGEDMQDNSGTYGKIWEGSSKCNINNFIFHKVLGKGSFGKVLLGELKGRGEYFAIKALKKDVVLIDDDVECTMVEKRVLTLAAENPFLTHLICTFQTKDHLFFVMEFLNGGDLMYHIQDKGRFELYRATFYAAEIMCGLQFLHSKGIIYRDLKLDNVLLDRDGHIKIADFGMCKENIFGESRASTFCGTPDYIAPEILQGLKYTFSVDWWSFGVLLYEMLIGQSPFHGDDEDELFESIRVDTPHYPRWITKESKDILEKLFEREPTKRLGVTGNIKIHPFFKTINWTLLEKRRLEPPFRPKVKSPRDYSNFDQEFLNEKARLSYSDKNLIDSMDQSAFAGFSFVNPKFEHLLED
Chain of UniProt P13861 (P13861 whole entry, looked up): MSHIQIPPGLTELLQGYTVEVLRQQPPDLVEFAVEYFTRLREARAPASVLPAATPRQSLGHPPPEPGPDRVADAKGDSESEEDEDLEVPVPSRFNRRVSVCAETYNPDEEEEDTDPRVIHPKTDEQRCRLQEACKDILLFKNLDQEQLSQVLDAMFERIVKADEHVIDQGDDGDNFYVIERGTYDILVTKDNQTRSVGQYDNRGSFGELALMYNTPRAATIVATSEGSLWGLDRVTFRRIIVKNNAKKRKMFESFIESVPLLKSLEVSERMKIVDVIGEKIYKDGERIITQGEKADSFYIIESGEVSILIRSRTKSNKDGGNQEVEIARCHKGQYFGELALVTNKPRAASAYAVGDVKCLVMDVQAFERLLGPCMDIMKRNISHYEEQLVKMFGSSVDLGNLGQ

log2 fold change, inactive:
PCF11 (UniProt O94913) 0.042
PIP4P2 (UniProt Q8N4L2) 0.038
PRKACB isoform 2 (UniProt P22694) -0.077
PRKCD (UniProt Q05655) -0.006
PRKAR2A (UniProt P13861) -0.01
PSTPIP2 (UniProt Q9H939) 0.022
PUS1 (UniProt Q9Y606) 0.026
PWP1 (UniProt Q13610) -0.09
PWP2 (UniProt Q15269) 0.033
PHKA1 (UniProt P46020) -0.021
PICALM (UniProt Q13492) -0.004
PES1 (UniProt O00541) 0.009
PLEKHO2 (UniProt Q8TD55) 0.034
PPOX (UniProt P50336) 0.058
PRIM2 (UniProt P49643) 0.025
PHGDH (UniProt O43175) -0.005
